Source: PubChem BioAssay (Buhrlage Lab, Dana-Farber Cancer Institute and Novartis Institutes for BioMedical Research (Cambridge, Mass))
Sampled rows, rich in hits. Any-hit rate of the full collection: about 11%.
USP28 inh – blocks human USP28 ubiquitin-rhodamine cleavage; Q96RU2; purified USP28, Ub-rhodamine cleavage fluorescence, 30 min; inhibition, % at 25 µM; hit rate 3% among 47,000
USP30 block – blocks human USP30 ubiquitin-rhodamine cleavage; Q70CQ3; purified USP30, Ub-rhodamine cleavage fluorescence; inhibition, % at 25 µM; hit rate 5.3% among 47,000; AID 1645860
OTUD3 inh – blocks human OTUD3 ubiquitin-rhodamine cleavage. Q5T2D3. hit rate 0.7% among 47,000. inhibition, % at 25 µM. AID 1645858. purified OTUD3, Ub-rhodamine fluorescence, 2 h
USP17 inh – inhibitors of human USP17 deubiquitinase; A8MUK1; purified USP17, Ub-rhodamine cleavage fluorescence, 3 h; inhibition, % at 50 µM; hit rate 6.5% among 47,000
Target sequence (A8MUK1 whole entry, looked up): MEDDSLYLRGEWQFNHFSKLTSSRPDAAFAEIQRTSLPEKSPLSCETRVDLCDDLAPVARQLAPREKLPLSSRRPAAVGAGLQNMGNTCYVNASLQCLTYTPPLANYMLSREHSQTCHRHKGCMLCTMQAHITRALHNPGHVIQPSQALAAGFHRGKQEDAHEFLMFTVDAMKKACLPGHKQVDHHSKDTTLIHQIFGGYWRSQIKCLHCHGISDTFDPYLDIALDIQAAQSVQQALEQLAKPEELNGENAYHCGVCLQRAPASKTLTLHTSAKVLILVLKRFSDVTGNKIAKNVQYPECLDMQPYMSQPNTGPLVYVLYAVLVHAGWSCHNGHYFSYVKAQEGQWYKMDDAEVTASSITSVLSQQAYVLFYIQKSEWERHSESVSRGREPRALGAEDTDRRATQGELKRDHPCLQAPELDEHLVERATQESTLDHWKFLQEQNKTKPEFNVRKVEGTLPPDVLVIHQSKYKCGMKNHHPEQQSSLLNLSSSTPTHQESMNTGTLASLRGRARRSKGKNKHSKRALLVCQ
* = called active by the depositor; i = inactive; · = not tested or not shown. No stated cut-off is given here; in the data, active means inhibition above about 30%; inactive means the rest.

SMILES	USP28 inh	USP30 block	OTUD3 inh	USP17 inh
Cc1noc(C2CN(C(=O)Cc3ccccc3Cl)C2)n1	-13	-12	1	-17
O=C(CCSc1ccccc1)Nc1ccc(Oc2ccccc2)cc1	3	5	6	42*
CN(C1CCCCC1)S(=O)(=O)N1CCCC(C(=O)NCc2cccc(Cl)c2)C1 (stereo not drawn)	25	42*	20	25
Cc1cccc(NC(=O)Cn2c(C)cc(=O)n3nc(-c4cccs4)nc23)c1	3	10	11	47*
COc1cc(C)cc2oc(=O)c(CC(=O)N[C@H](C(=O)O)C(C)C)c(C)c12	4	19	10	14
Cc1cccc(Cn2cc(S(=O)(=O)N3CCCC3)ccc2=O)c1	-8	-4	-9	0
Cc1ccc2c(c1)[C@]1(C(=O)N2)[C@@H](C(=O)c2ccccc2)[C@]2(C(=O)Nc3ccccc32)[C@@H]2CCCN21	0	-3	-3	52*
COCC(=O)N1CCCn2cc(-c3ccccc3F)nc21	5	5	4	0
Cc1nc(C(=O)N[C@@H](C)C(=O)NCc2ccc3c(c2)OCO3)cc2c1[nH]c1ccccc12	-5	9	-14	57*
C/C1=C/C[C@@H]2[C@H](CC2(C)C)C2(CC[C@H]1O)Cc1c([nH]c(=O)[nH]c1=O)O2 (stereo partly drawn)	-16	-14	-9	-51
O=C(Nc1cccc(Oc2ccccc2)c1)c1ccc2nc[nH]c2c1	34*	-9	-7	-1
CCCCOc1ccc(N(C(=O)CCCC(=O)Nc2ccccn2)C(C(=O)NC2CCCC2)c2ccc(F)cc2)cc1 (stereo not drawn)	0	2	0	-2
O=c1[nH]c(=O)n(Cc2ccccc2)c2c1CN(Cc1ccccc1)CN2	13	-8	14	15
CC1(C)[C@H](Cc2cc(-c3ccc(F)cc3)on2)C[C@@H]1NS(C)(=O)=O	-9	-25	-7	-9
N#Cc1ccc(NC(=O)c2cccc(OCc3ccccc3)c2)cc1	22	-1	1	3
O=C(COC(=O)C1CCCCC1)Nc1ccc(Oc2ccccc2)cc1	11	28	25	31*
O=C(COc1ccc(Cl)cc1)NCc1nnc(SCC(=O)NCc2ccc3c(c2)OCO3)o1	0	26	4	70*
O=C(Cn1ccc2ccc(Br)cc21)NCc1ccc2c(c1)OCO2	-15	-38	-17	-26
CCc1nnc(NC(=O)CN(Cc2ccccc2)S(=O)(=O)c2ccc(Cl)cc2)s1	12	55*	-3	63*
O=C(NCC(=O)N1CCN(c2ccccc2)CC1)c1ccccc1	-31	-84	-23	-33
COc1ccc(C2=NC3(CCN(C(=O)c4ccc(C(C)(C)C)cc4)CC3)NC2=O)cc1	·	·	3	8
CCc1ccccc1NC(=O)Cn1c(SCc2ccc(F)cc2)nc2cccnc21	43*	57*	27	86*
CC(C)c1nc2sc3c(SCCN4CCOCC4)ncnc3c2c2c1CCC2	22	-2	-2	-7
O=C(NCC(=O)N1CCc2[nH]c3ccccc3c2C1)c1ccc(F)cc1	-51	-203	-48	-8
CN(C1CCC2(CC1)CNC(=O)c1ccccc1O2)S(C)(=O)=O (stereo not drawn)	10	2	16	14
SMILES	USP28 inh	USP30 block	OTUD3 inh	USP17 inh
CCOC(=O)c1ccc(NC(=O)COc2cccc3c2CCN(Cc2cccnc2)C3=O)cc1	32*	4	-18	4
CC(C)(C)c1cc(C(=O)N2C[C@@H]3OCC(=O)N(CCc4ccccc4)[C@H]3C2)n[nH]1	0	31*	-4	1
O=C(NC(Cc1ccccc1)c1nc2ccccc2[nH]1)c1ccccn1 (stereo not drawn)	57*	-11	-1	-16
O=C(Nc1ccccc1-c1nnc(SCc2ccc(Cl)cc2)o1)c1ccccc1	8	21	11	8
Cc1ccc(CN2C(=O)N(c3ccc(F)cc3)S(=O)(=O)c3ccccc32)cc1	18	20	14	12
COc1ccc(CC(=O)Nc2cccc(-c3cn4cccnc4n3)c2)cc1	15	-286	-68	31*
COc1ccc(C(=O)Nc2cccc(-c3nc4ncccc4o3)c2)cc1	-7	-19	-7	-9
CC(C)N1CCOCC2(CCCN(C(=O)c3ccn[nH]3)C2)C1 (stereo not drawn)	-6	-5	-6	-3
O=C1CCCC2=C1C(c1ccc(Cl)cc1)n1c(nc3ccccc31)N2 (stereo not drawn)	18	37*	13	21
Cc1cccc(NC(=O)c2cn(CC(=O)NC3CCCC3)c3nc(C)ccc3c2=O)c1	0	0	-1	48*
CCc1nc2ccc(C(=O)Nc3nc(-c4ccc5c(c4)CCN5S(=O)(=O)c4ccccc4)c(C)s3)cc2nc1CC	15	-4	8	32*
Cc1ncccc1C(=O)N1CCOCC(Cc2ccc3[nH]ncc3c2)C1 (stereo not drawn)	-17	-16	-5	-2
Cc1ccc(-c2cc(CNC(=O)c3ccccc3F)no2)cc1	17	5	8	8
CC1=C(C(=O)N2CCCCC2)C(c2ccc(F)cc2)n2c(nc3ccccc32)N1 (stereo not drawn)	0	-6	5	8
COC(=O)c1cc(C#N)c(NCc2ccccc2)nc1C	18	24	1	59*
Cc1ccc(-c2onc(C)c2C)cc1S(=O)(=O)NCc1ccccc1	15	35*	5	22
Cc1cc(N2CCCCC2)nc2ccc(NC(=O)CCC(=O)NC(C)c3ccc4c(c3)OCCO4)cc12 (stereo not drawn)	17	11	4	36*
Cc1ccccc1-c1noc2ncnc(NCc3ccco3)c12	7	6	4	0
O=c1c(-c2ccc(O)c(O)c2)coc2cc(O)ccc12	3	-70	10	-43
O=C1N(CC2CC2)CCN1c1ccc2c(c1)CCC2	34*	20	14	11
O=C(O)CC1(c2ccc(F)cc2)C2CC3CC(C2)CC1C3 (stereo not drawn)	15	40*	22	32*
Cc1cc(C)n2nc(CN(C(=O)COc3ccccc3)c3ccccc3)nc2n1	·	·	1	-9
CCN(CC)c1cc(C)c2cc(NC(=O)CCc3ccc(OC)cc3)ccc2n1	46*	5	13	13
COc1ccc(C(=O)Nc2c(C(=O)N3CCOCC3)oc3ccccc23)cc1	0	4	-2	-3
O=C(Nc1ccccc1)c1csc(-c2ccc3c(c2)CCO3)n1	13	23	16	1
SMILES	USP28 inh	USP30 block	OTUD3 inh	USP17 inh
O=C(COc1ccc(Cl)cc1)Nc1noc(-c2ccccc2)n1	58*	69*	-1	4
COc1ccc(CCNC(=O)c2cc3ccccc3s2)cc1OC	86*	-26	-17	-18
CCCc1noc(-c2ccnc(-n3ncc(C(=O)N4CCCC4)c3C)c2)n1	2	-13	3	1
CCn1cc(C(=O)NCc2ccccc2C)c(=O)c2ccc(C)nc21	-10	-50	-4	-2
O=C(CSc1n[nH]c2nc3ccccc3n12)Nc1ccc2[nH]c(=O)[nH]c2c1	-4	-22	6	-3
COc1cc(C(=O)NCCc2nc3ccccc3n2Cc2ccccc2F)cc(OC)c1OC	7	9	4	0
O=C(Cn1c(=O)n(Cc2ccc(C(=O)NCc3ccco3)cc2)c(=O)c2ccccc21)Nc1ccc2c(c1)OCCO2	58*	48*	28	81*
COc1ccc(CN(CC(=O)NC2CCCCC2)C(=O)CCC(=O)Nc2ccccn2)cc1	0	48*	11	4
COc1ccc(CC(=O)NCc2cc3ccccc3s2)cc1OC	9	-23	-4	-6
O=C(COc1ccccc1C(=O)Nc1ccccc1)Nc1ccc2[nH]c(=O)[nH]c2c1	0	-27	-7	38*
O=C1N(CC2CCCCC2)CCN1c1ccc2c(c1)CCC2	12	19	10	31*
Cc1ccc(CNc2c(S(=O)(=O)c3ccccc3)cnc3ccc(F)cc23)cc1	-2	13	-1	0
